# PubChem BioAssay (NCATS)
# Records with an inconclusive call do not appear. Active and inactive are the calls of the source. Unless noted, no rule for the calls is given here.
# Experiments:
# [1] = qHTS profiling of the MIPE4 collection as inhibitors of Plasmodium falciparum (DD2) proliferation (Rep 2) (AID 743346); details: P. falciparum Dd2 in erythrocytes, SYBR Green DNA, 72 h; at 28.5 µM unless noted
# Summary of the method: (§1)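 Erythrocytes infected with P. falciparum (0.3% parasitemia, 2.5% hematocrit) incubated with compounds 72 h at 37 C, 5% CO2. Lysis with saponin/Triton buffer containing SYBR Green I, overnight at room temperature in the dark; DNA fluorescence (485/535 nm) normalised to 0.29 uM artemisinin and DMSO.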
# [2] = qHTS profiling of the MIPE4 collection as inhibitors of Plasmodium falciparum (HB3) proliferation (AID 743347);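 also: plate controls were DMSO vehicle wells for no effect and artemisinin wells for full effect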; details: P. falciparum HB3 in erythrocytes, SYBR Green DNA, 72 h; at 28.5 µM unless noted
# Summary of the method: as §1
# [3] = High-throughput drug toxicity screening in the BPDCN cell line Gen2.2 (AID 1224824); details: Gen2.2 BPDCN cells; at 45.8 µM (top of the series) unless noted;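 also: cells exposed to compounds for 48 h before reading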
# Summary of the method: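 Gen2.2, 500 cells/well, phenol red-free RPMI/10% FBS/Pen-Strep; 48 h cpd, 37 °C/5% CO2; CTG lum, 15 min RT. Norm: DMSO = 100%, bortezomib 9.2 uM final = 0%.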
# [4] = High-throughput drug toxicity screening in the BPDCN cell line Cal-1 (AID 1224825); details: Cal-1 BPDCN cell viability, qHTS; at 45.8 µM (top of the series) unless noted
# Summary of the method: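 Cal-1 cells, 500 per well in phenol-red-free RPMI with 10% FBS, exposed to compounds for 48 hours at 37C, 5% CO2. Viability read by CellTiter-Glo luminescence; percent activity normalized to DMSO (100%) and 9.2 uM bortezomib final (0%).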
# [5] = qHTS Screen of the MIPE 4.0 Collection Against Ewings Sarcoma (TC32) (AID 1259256; active = well fitted inhibition curve with a large enough effect; also: nearly all actives have a fitted effect of over 45% in size; also: potency is read from the fitted curve at half-maximal effect)
# Summary of the method: (§2)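 Log-phase cells in RPMI with 5% FBS attached for 4 h, then received compounds as a titration for 48 h at 37C, 5% CO2. Viability was read by CellTiter-Glo luminescence and normalized to DMSO and no-cell wells.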
# [6] = qHTS assay for measurement of the activity of small molecule inhibitors on Zika virus induced Caspase-3 activity in human astrocytoma cells (AID 1224859; active = well fitted inhibition curve with a large enough effect; also: potency is read from the fitted curve at half-maximal effect)
# Summary of the method: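 SNB-19 astrocytoma cells, 250/well, pretreated 1 h with compounds, then Zika virus at 2 FFU/cell for 6 h at 37 C; Caspase-Glo 3/7 luminescence after 30 min; percent inhibition normalised to uninfected and infected controls.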
# [7] = qHTS Screen of the MIPE 4.0 Collection Against Ewings Sarcoma (EW8) (AID 1259255; active = well fitted inhibition curve with a large enough effect; also: nearly all actives have a fitted effect of over 35% in size; also: potency is read from the fitted curve at half-maximal effect;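 as to viability: 100% = DMSO-treated cells and 0% = medium-only wells without cells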)
# Summary of the method: as §2
# [8] = qHTS Screen of the MIPE 4.0 Collection Against Ewings Sarcoma (TC71) (AID 1259253; active = well fitted inhibition curve with a large enough effect; also: nearly all actives have a fitted effect of over 40% in size; also: potency is read from the fitted curve at half-maximal effect)
# Summary of the method: as §2
# [9] = qHTS Screen of the MIPE 4.0 Collection Against Ewings Sarcoma (RDES) (AID 1259252; active = well fitted inhibition curve with a large enough effect; also: potency is read from the fitted curve at half-maximal effect; nearly all actives have a fitted effect of over 35% in size)
# Summary of the method: as §2
# [10] = qHTS assay for measurement of the activity of small molecule inhibitors on Zika virus induced Caspase-3 activity in human iPSC derived neural progenitor cells (hNPCs) (AID 1224857; active = well fitted inhibition curve with a large enough effect; also: nearly all actives have a fitted effect of over 65% in size; also: potency is read from the fitted curve at half-maximal effect)
# Summary of the method: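 Human iPSC-derived neural progenitor cells pretreated 1 hr with compounds, then infected with Zika virus (2 FFU/cell) for 6 hours at 37 C. Caspase-3/7 measured by Caspase-Glo luminescence; % inhibition calculated from induction scaled to uninfected (0%) and infected (100%) wells.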
Structure (SMILES),"parasite growth, % of control (lower = inhibition) [1]","growth, % of control [2]","cell viability, % of control (lower = more cytotoxic) [3]",viability (% of control) [4],Potency [5],Potency [6],Potency [7],Potency [8],Potency [9],Potency [10]
Clc1ccc(CCC(Cn2ccnc2)Sc2c(Cl)cccc2Cl)cc1 (centres undefined),10.3%,3.43%,177%,67.7%,inactive,,,,,
CC(C)(C)Cn1c(N)nc2ccc(-c3[nH]c(C(C)(C)C)nc3-c3ccc(F)cc3)nc21,16%,4.94%,207%,59.3%,13.2 µM (active),inactive,,,,
NC(=O)NN=Cc1ccc([N+](=O)[O-])o1,14.3%,13.3%,172%,72.8%,,inactive,,,,
COc1ccc2cccc(CCNC(C)=O)c2c1,72.6%,41%,206%,132%,,inactive,inactive,,,
OC[C@H]1O[C@@H](Oc2cc(O)cc(C=Cc3ccc(O)cc3)c2)[C@H](O)[C@@H](O)[C@H]1O,77.5%,83.3%,71.3%,60.5%,,inactive,,,,
CC(=O)OC1C(C)OC(Oc2c(-c3ccc(O)cc3)oc3cc(O)cc(O)c3c2=O)C(O)C1OC(C)=O (centres undefined),32.5%,4.99%,5.65%,7.44%,inactive,inactive,inactive,,,
Nc1nc(F)nc2c1ncn2[C@@H]1O[C@H](COP(=O)(O)O)[C@@H](O)[C@H]1O,10.9%,8.49%,97.6%,12.5%,,,14.8 µM (active),14.8 µM (active),,
O=C1NC(=O)C(=Cc2ccc3nccnc3c2)S1,114% [at 9.64 µM],88.4% [at 9.64 µM],31% [at 23.2 µM],44.1% [at 23.2 µM],,,9.11 µM (active),11.5 µM (active),14.4 µM (active),
COC(=O)C1=CO[C@@H](O)[C@@H]2C(CO)=CC[C@@H]12,98.4%,91%,17.3%,16.7%,,inactive,inactive,,,
O=C(NCc1ccccc1)c1csc(Nc2ccncn2)n1,,,1.93%,2.12%,,,20.9 µM (active),,,
COc1cc2nc(-c3ccc(N4CCN(C)CC4)cc3)nc(NCCN3CCOCC3)c2cc1OC,12.1%,2.87%,1.57%,2.25%,0.0418 µM (active),,0.0332 µM (active),0.132 µM (active),,
O=c1[nH]cnc2c1ncn2[C@H]1CC[C@@H](CO)O1,101%,659%,93.2%,121%,,inactive,,,,
O=c1c(-c2ccc(O)cc2)coc2cc(O[C@@H]3O[C@H](CO)[C@H](O)[C@H](O)[C@H]3O)ccc12,85.3%,104%,101%,99.8%,inactive,,inactive,inactive,,
CCCCCNC(=O)N1CCC(CN(Cc2ccc(Cl)cc2)Cc2ccc([N+](=O)[O-])s2)C1 (centres undefined),30.3%,55.8%,15.7%,44.4%,,inactive,,,,
COc1cc2ncnc(Nc3ccc(F)c(Cl)c3)c2cc1OCCCN1CCOCC1,,,14.5% [at 92.2 µM],4.41% [at 92.2 µM],,,,,10.8 µM (active),
Cc1c(NC(=O)c2ccc(C(C)(C)C)cc2)cccc1-c1cn(C)c(=O)c(Nc2ccc(C(=O)N3CCOCC3)cc2)n1,10.1%,5.53%,29.7%,42.2%,,11.8 µM (active),20.9 µM (active),,,
Clc1ccc(COC(Cn2ccnc2)c2ccc(Cl)cc2Cl)cc1 (centres undefined),9.72%,3.47%,115%,70.1%,18.7 µM (active),,,,,
O=c1c(-c2ccc(O)cc2)coc2cc(OC3O[C@H](CO)[C@H](O)[C@H](O)[C@H]3O)cc(O)c12 (some centres undefined),65.7%,54%,74.8%,37.3%,10.5 µM (active),,18.7 µM (active),7.43 µM (active),,
O=C(O)c1ccccc1C(=O)Nc1ccc(-c2ccccc2)cc1,,,156%,111%,,,inactive,inactive,,
O=C(O)C=Cc1ccc(O)c(O)c1,22.8%,64.3%,21.3%,8.99%,20.9 µM (active),,23.5 µM (active),18.7 µM (active),,
Clc1ccc(-c2nc3sccn3c2C=NOCc2ccc(Cl)c(Cl)c2)cc1,122%,43.2%,111%,116%,,inactive,inactive,,,
COc1ccc(Cc2nccc3cc(OC)c(OC)cc23)cc1OC,18.7%,2.71%,47.4%,96.9%,,,,18.7 µM (active),,
Cc1ccc([C@@H]2O[C@H](CO)[C@@H](O)[C@H](O)[C@@H]2O)cc1Cc1ccc(-c2ccc(F)cc2)s1,75.3%,310%,126%,48.1%,,inactive,,,,
N#CC(=C(N)Sc1ccccc1N)C(C#N)=C(N)Sc1ccccc1N,10.6%,5.29%,16.6%,12.1%,,inactive,,,,
N#Cc1ccc(NC(=O)Nc2ccccc2Br)c2n[nH]nc12,21.8%,7.81%,183%,14.7%,,inactive,,,,
c1cc(-c2sc(-c3ccncc3)c(-c3ccncc3)c2-c2ccncc2)ccn1,19.1%,3.72%,64.5%,79.1%,,,,,,

Structure (SMILES),"parasite growth, % of control (lower = inhibition) [1]","growth, % of control [2]","cell viability, % of control (lower = more cytotoxic) [3]",viability (% of control) [4],Potency [5],Potency [6],Potency [7],Potency [8],Potency [9],Potency [10]
CC1(C)CCC(CN2CCN(c3ccc(C(=O)NS(=O)(=O)c4ccc(NCC5CCOCC5)c([N+](=O)[O-])c4)c(Oc4cnc5[nH]ccc5c4)c3)CC2)=C(c2ccc(Cl)cc2)C1,24.1%,6.5%,,24.1%,,inactive,,23.5 µM (active),,inactive
CC[C@]1(O)C[C@@H]2CN(CCc3c([nH]c4ccccc34)[C@@](C(=O)OC)(c3cc4c(cc3OC)N(C=O)[C@@H]3C45CCN4CC=C[C@](CC)([C@H]45)[C@@H](OC(C)=O)[C@]3(O)C(=O)OC)C2)C1 (some centres undefined),16.2%,3.8%,,51.8%,inactive,inactive,,20.9 µM (active),,
NC(CO)(CO)CCc1ccc(Sc2cccc(OCc3ccccc3)c2)cc1Cl,15.3%,6.89%,,5.26%,,inactive,,,,inactive
Cc1ccccc1C(C(=O)NC1CCCCC1)N(C(=O)Cn1ccnc1C)c1cccc(F)c1 (centres undefined),25.9%,271%,,107%,8.33 µM (active),inactive,inactive,,,
CCc1ccc(OCc2ccccc2C(=O)Nc2ccc3nc(C)cc(N)c3c2)cc1,24.8%,10%,,4.73%,,,7.43 µM (active),7.43 µM (active),,inactive
COCCOC(=O)C1=C(C)NC2=C(C(=O)CC(c3ccccc3OC)C2)C1c1cccc(O)c1 (centres undefined),51.8%,17.6%,,5.74%,,,,,,inactive
CNC(=O)c1ccccc1Sc1ccc2c(C=Cc3ccccn3)n[nH]c2c1,,,,28.2%,,,,,,
CCn1c(C(=O)N(C2CC2)C2CC2)cc2c3c(ncn3C)c(Nc3cc(C)n(C)n3)nc21,23.5%,11.5%,144%,90.8%,,,,,,
CC(C)(C)C(=O)Oc1ccc2c(c1)nc(NC(=O)c1cccc([N+](=O)[O-])c1)n2CCCO,22.2%,10.6%,,102%,,inactive,,inactive,,inactive
O=C1NC(=O)C(=Cc2cccc(C(F)(F)F)c2)S1,76.4%,96.2%,,110%,,inactive,,,,inactive
CN(C)Cc1ccc(-c2nc3cccc4c3n2CCNC4=O)cc1,73.5%,97%,,4.01%,,inactive,,18.7 µM (active),,inactive
CC=CC[C@@H](C)C(=O)[C@H]1C(=O)N[C@@H](C(C)C)C(=O)N(C)CC(=O)N(C)[C@@H](CC(C)C)C(=O)N[C@@H](C(C)C)C(=O)N(C)[C@@H](CC(C)C)C(=O)N[C@@H](C)C(=O)N[C@H](C)C(=O)N(C)[C@@H](CC(C)C)C(=O)N(C)[C@@H](CC(C)C)C(=O)N(C)[C@@H](C(C)C)C(=O)N1C,107%,103%,,37%,18.7 µM (active),inactive,inactive,16.6 µM (active),,
CCOC(CN1C(=O)[C@](CC(=O)Nc2ccc(C)cc2)(NC(=O)Nc2ccc(C)cc2)c2ccccc21)OCC,26.1%,15.7%,,46.4%,,inactive,,,,inactive
Nc1ncnc2c1ncn2[C@@H]1O[C@H](CO)C[C@@H]1O,57.5%,79%,,39.8%,,inactive,inactive,,,inactive
CC(C)(C)OC(=O)N[C@H]1CCCCCC=C[C@@H]2C[C@@]2(C(=O)NS(=O)(=O)C2CC2)NC(=O)[C@@H]2C[C@@H](OC(=O)N3Cc4cccc(F)c4C3)CN2C1=O,10.1%,4.63%,,99.3%,inactive,inactive,,,,
CC1(C)Cc2c(sc(NC(=S)NC(=O)c3ccccc3)c2C(=O)O)CO1,110%,103%,,95.7%,,,inactive,,29.6 µM (active),20.9 µM (active)
Cc1c(O)cccc1C(=O)N[C@@H](CSc1ccccc1)[C@H](O)CN1C[C@H]2CCCC[C@@H]2C[C@@H]1C(=O)NC(C)(C)C,37.7%,15.7%,,4.13%,,inactive,23.5 µM (active),20.9 µM (active),,inactive
CC1(C)S[C@H]2[C@H](NC(=O)[C@@H](N)c3ccc(O)cc3)C(=O)N2[C@@H]1C(=O)O,8.21%,6.54%,,19.4%,,inactive,inactive,,,inactive
COc1cc2c(cc1OC)CN(CCc1ccc(NC(=O)c3cc(OC)c(OC)cc3NC(=O)c3cnc4ccccc4c3)cc1)CC2,83.4%,93.6%,,93.8%,5.9 µM (active),inactive,,,,
C[C@]12CC[C@@H]3c4ccc(O)cc4CC[C@H]3[C@H]1C[C@@H](O)[C@H]2O,76.7%,63.5%,,67.8%,26.4 µM (active),inactive,,,,inactive
CC1(C)CCC[C@@]2(C)[C@@H]1CC[C@@]1(C)OC(=O)C[C@H]21,56.5%,64.8%,,102%,,inactive,,,,inactive
CN(C)Cc1cccc(N=C(c2ccccc2)c2c(O)[nH]c3cc(C(=O)N(C)C)ccc23)c1,12.9%,36.3%,,6.94%,,inactive,,,,inactive
NS(=O)(=O)c1ccc(NC2=CC(=O)c3ccccc3C2=O)cc1,8.91%,3.54%,,88.5%,,inactive,1.87 µM (active),,,inactive
Cc1ccn(-c2ccc(-c3ncco3)cc2)c(=O)c1-c1ccc2nc(N)ncc2c1,56.7%,72.3%,,62.2%,3.72 µM (active),inactive,,16.6 µM (active),,inactive
Nc1ncnc2c1nc(Cl)n2[C@@H]1O[C@H](CO)[C@@H](O)[C@@H]1O,43.2%,125%,,9.15%,20.9 µM (active),inactive,,26.4 µM (active),,
CC=C(C)C(=O)O[C@H]1C(C)=C[C@]23C(=O)[C@@H](C=C(CO)[C@@H](O)[C@]12O)[C@H]1[C@@H](C[C@H]3C)C1(C)C,28.1%,21%,,12.7%,,,,8.33 µM (active),,inactive
